Source: publication PMC5540273 (PLoS ONE, 2017)

Key:
Settings in all cases: concentration: 1 μM, replicates: in singlicate; n = 1
MAP3K4 = tested on: MAP3K4
MAP4K2 = tested on: MAP4K2
MAP4K3 = tested on: MAP4K3
MAP4K4 = tested on: MAP4K4
MAP4K5 = tested on: MAP4K5
MAPKAPK2 = tested on: MAPKAPK2
MAPKAPK5 = tested on: MAPKAPK5
MARK1 = tested on: MARK1
MARK2 = tested on: MARK2
MARK3 = tested on: MARK3
MARK4 = tested on: MARK4
MAST1 = tested on: MAST1
MEK1 = tested on: T1, MEK1
T1 construct: gene MAP2K1

MEK2 = tested on: T2, MEK2
T2 construct: gene MAP2K2

MEK3 = tested on: T3, MEK3
T3 construct: gene MAP2K3

MEK4 = tested on: T4, MEK4
T4 construct: gene MAP2K4

MEK5 = tested on: T5, MEK5
T5 construct: gene MAP2K5

MEK6 = tested on: T6, MEK6
T6 construct: gene MAP2K6

MELK = tested on: MELK
MERTK = tested on: MERTK
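Also: KINOMEscan kinase panel screen.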

Compound | %Inh (MAP3K4) [%] | %Inh (MAP4K2) [%] | %Inh (MAP4K3) [%] | %Inh (MAP4K4) [%] | %Inh (MAP4K5) [%] | %Inh (MAPKAPK2) [%] | %Inh (MAPKAPK5) [%] | %Inh (MARK1) [%] | %Inh (MARK2) [%] | %Inh (MARK3) [%] | %Inh (MARK4) [%] | %Inh (MAST1) [%] | %Inh (MEK1) [%] | %Inh (MEK2) [%] | %Inh (MEK3) [%] | %Inh (MEK4) [%] | %Inh (MEK5) [%] | %Inh (MEK6) [%] | %Inh (MELK) [%] | %Inh (MERTK) [%]
Cl.NS(=O)(=O)c1cccc(Nc2cc(-c3ccc(F)cc3)n[nH]2)c1 [GW824645] | 1 | 0 | 0 | 0 | 0 | 0 | 0 | 0 | 19 | 14 | 6 | 9 | 12 | 45 | 22 | 27 | 70 | 0 | 0 | 0
Nc1n[nH]c2ncc(-c3ccccc3)cc12 [SB-517081] | 3 | 0 | 0 | 0 | 0 | 19 | 0 | 0 | 0 | 0 | 0 | 0 | 0 | 1 | 0 | 0 | 85 | 4 | 0 | 0
COc1cc2nccc(Nc3ccc(OCc4ccc(NC(C)=O)cc4)cc3)c2cc1OC.Cl [GW440135] | 37 | 1 | 0 | 0 | 0 | 28 | 0 | 0 | 0 | 0 | 8 | 0 | 19 | 0 | 14 | 2 | 99.6 | 0 | 0 | 40
Cc1nn2c(=O)cc(N3CCOCC3)nc2n1Cc1cccc(Cl)c1Cl [GSK2342769] | 7 | 0 | 0 | 0 | 0 | 15 | 0 | 0 | 0 | 0 | 0 | 2 | 0 | 0 | 0 | 31 | 0 | 0 | 8 | 10
COc1cc(OC)cc(-c2cc3cnc(N)nc3nc2NC(=O)NC(C)(C)C)c1 | 32 | 0 | 0 | 0 | 0 | 0 | 0 | 0 | 8 | 0 | 0 | 0 | 0 | 0 | 0 | 0 | 0 | 0 | 0 | 0
Cc1cc(Nc2nc(-c3cccc(C)n3)nc3ccccc23)ccn1 [GW872411] | 0 | 0 | 12 | 0 | 0 | 0 | 0 | 21 | 13 | 22 | 27 | 0 | 2 | 9 | 12 | 0 | 4 | 0 | 0 | 25
O=C(Nc1n[nH]c2nc(-c3ccccc3)c(Cl)cc12)C1CC1 [SB-734909] | 5 | 0 | 15 | 1 | 9 | 22 | 0 | 30 | 0 | 0 | 25 | 12 | 11 | 0 | 45 | 24 | 50 | 0 | 0 | 0
COc1ccc(-c2coc3ccc(-c4nnc(SCc5cccc(C#N)c5)o4)cc23)cc1 | 11 | 0 | 13 | 13 | 12 | 0 | 18 | 20 | 18 | 10 | 13 | 31 | 4 | 13 | 0 | 38 | 21 | 16 | 11 | 0
CCC(=O)c1c(-c2ccccc2)c2cc(Cl)ccc2c(=O)n1Cc1cc(S(C)(=O)=O)n(CC(F)F)n1 | 9 | 0 | 0 | 0 | 0 | 0 | 5 | 0 | 1 | 0 | 0 | 0 | 1 | 12 | 0 | 18 | 0 | 0 | 0 | 0
Nc1ncnc2c1ncn2-c1cccc2ccccc12 [SKF-97184] | 2 | 0 | 0 | 0 | 0 | 0 | 0 | 23 | 0 | 52 | 29 | 53 | 5 | 24 | 38 | 8 | 26 | 22 | 0 | 0
CCC(=O)c1c(-c2ccccc2)c2cc(Cl)ccc2c(=O)n1Cc1cc(C(=O)NC2CC2)n(C)n1 | 23 | 0 | 30 | 0 | 0 | 8 | 0 | 13 | 0 | 0 | 13 | 47 | 6 | 3 | 2 | 8 | 11 | 22 | 0 | 5
O=C(Nc1n[nH]c2cc(-c3ccccc3F)ccc12)C1CC1 [SB-733371] | 29 | 16 | 0 | 43 | 18 | 0 | 10 | 0 | 29 | 0 | 0 | 52 | 0 | 14 | 16 | 0 | 48 | 0 | 0 | 0
Nc1nc(-c2ccccc2F)c(-c2ccnc3ccccc23)s1 [GW560459] | 1 | 0 | 0 | 11 | 0 | 9 | 0 | 0 | 0 | 4 | 0 | 0 | 0 | 0 | 0 | 40 | 50 | 5 | 0 | 0
COc1cc2ncn(-c3cc(OCc4ccncc4)c(C(N)=O)s3)c2cc1OC [GSK336313] | 0 | 0 | 0 | 0 | 3 | 5 | 0 | 0 | 0 | 0 | 0 | 0 | 3 | 4 | 0 | 8 | 88 | 44 | 0 | 0
Nc1ncnc2c1ncn2-c1cccc(F)c1 [SKF-97560] | 16 | 38 | 0 | 0 | 0 | 0 | 39 | 0 | 0 | 0 | 0 | 19 | 34 | 31 | 43 | 22 | 31 | 0 | 22 | 24
Cc1ccc(-c2ccc3c(ccc4sc5c(c43)NC[C@@H](C)N=C5N(C)C)n2)cn1 | 0 | 0 | 0 | 0 | 0 | 0 | 0 | 0 | 5 | 0 | 0 | 0 | 0 | 0 | 0 | 0 | 0 | 2 | 0 | 0
COc1cc2ncn(-c3cc(OCc4ccncc4Br)c(C(N)=O)s3)c2cc1OC [GW854278] | 17 | 11 | 0 | 0 | 20 | 0 | 0 | 8 | 37 | 0 | 39 | 3 | 0 | 13 | 0 | 16 | 98.8 | 0 | 17 | 11
COc1ccc(Nc2nccc(N3CCC(NS(=O)(=O)c4ccc(NC(C)=O)cc4)C3)n2)cc1 (stereo not drawn) [GSK1379729] | 13 | 2 | 11 | 21 | 15 | 49 | 1 | 0 | 0 | 0 | 0 | 0 | 0 | 10 | 12 | 5 | 36 | 0 | 17 | 25
CN1C(=O)C(Nc2cc(Cl)c(O)c(Cl)c2)=C(c2ccc(Cl)cc2)C1=O [SB-404321] | 0 | 0 | 0 | 0 | 0 | 89 | 0 | 0 | 10 | 0 | 0 | 41 | 0 | 0 | 29 | 0 | 25 | 0 | 0 | 30
COc1ccc(-n2cnc3c(N)ncnc32)cc1 [SKF-97236] | 0 | 22 | 0 | 17 | 19 | 15 | 0 | 15 | 0 | 0 | 19 | 0 | 0 | 0 | 11 | 29 | 56 | 0 | 0 | 35
COc1cc2ncn(-c3cc(OCc4ccc(S(C)(=O)=O)cc4)c(C(N)=O)s3)c2cc1OC [GW869979] | 0 | 26 | 0 | 0 | 0 | 0 | 31 | 0 | 10 | 0 | 0 | 5 | 30 | 25 | 28 | 6 | 81 | 0 | 8 | 0
